Only some compounds are listed: those with a hit (about 5.2% of all), similar ones and a draw of the others.
Sfp PPTase inh = blocks B. subtilis Sfp PPTase activity; Q9F4F7; Biochemical Sfp PPTase activity, qHTS; Potency, µM, without a hit: largest response in the series, negative = inhibition, hits mostly inhibitors; actives 3.5% (n = 310,000);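 further: the enzyme is Sfp with the accession as filed and its product quenches rhodamine fluorescence; potency means the concentration at half of the fitted maximal effect; 0% = enzyme reaction without inhibitor and -100% = no enzyme wells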
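Compounds were incubated with enzyme (final 15 nM) for 15 min at room temperature before substrate addition started the reaction. Fluorescence at 525 nm excitation, 598 nm emission was recorded immediately and after 30 minutes.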
Tau ThT inhib = inhibitors of human tau fibril formation, thioflavin T binding; recombinant tau K18 P301L, heparin-induced fibrillization, ThT fluorescence; Potency, µM (titrated, usually from 57.4 µM), for inactives: at the highest dose activity, negative = inhibition, actives largely listed as inhibitors; actives 2.1% (n = 270,000); further: potency means the concentration at half of the fitted maximal effect; nearly all actives have a fitted effect of over 55% in size
Target sequence (P10636 561-689 P618L limits assumed): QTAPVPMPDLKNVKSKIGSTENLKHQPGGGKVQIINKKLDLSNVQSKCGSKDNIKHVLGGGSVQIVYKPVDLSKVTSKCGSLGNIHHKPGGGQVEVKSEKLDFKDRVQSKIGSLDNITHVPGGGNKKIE
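Fibril formation assay: tau K18 P301L at 15 uM with trace Alexa 594 label, heparin inducer 20 uM, pH 7 sodium acetate buffer, 37 C for 6 hr; endpoint ThT signal.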
FBPA coupling cs = inhibits coupling enzyme system, counter-screen for aldolase hits. coupling enzyme system counterscreen, AmpLite Red fluorescence. activity change, negative = inhibition, % at 58.2 µM, hits read low. actives 0.67% (n = 290,000). AID 2472; in the data active means activity change below about -30%
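Final compound at 57.5 uM, incubated 10 min at RT with coupling enzyme reagent (glyceraldehyde-3-phosphate), then 20 min with substrate and AmpLite Red detection. Fluorescence read at 525/598 nm; tests interference with the coupling assay, not aldolase inhibition.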
Tau FP inhib = tau fibrillization inhibition (FP); P10636; K18 P301L tau heparin fibrillization, Alexa594 FP, 6 h; Potency, µM (doses to about 57.7 µM), for the others: top-dose activity, negative = inhibition, hits mostly inhibitors; actives 0.39% (n = 280,000); AID 1468; further: potency means the concentration at half of the fitted maximal effect; nearly all actives have a fitted effect of over 55% in size
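FP of Alexa 594-tau after heparin (20 uM) induction. Substrate: human K18 P301L, 15 uM unlabeled, 0.24 uM labeled. Buffer 100 mM sodium acetate pH 7. 6 hr, 37 C.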
Tau fluor counter = counter-screen for tau fibril formation inhibitors. tau K18 P301L (four-repeat tau fragment) Alexa594 fluorescence, heparin fibrillization. Potency, µM (doses to about 57.7 µM), for inactives: top-dose activity change, negative = decrease. actives 0.93% (n = 280,000). AID 1463; further: potency means the concentration at half of the fitted maximal effect; nearly all actives have a fitted effect of over 55% in size
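Human K18 P301L tau (15 uM unlabeled plus 0.24 uM Alexa 594-labeled, final) in 100 mM sodium acetate pH 7 was mixed with compound and 20 uM heparin and incubated 6 hr at 37 C.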
* hit, by the source's call; ? = inconclusive; . = not tested or not shown; [ ] = dose if it differs, or a comment. Unless noted, the call rests on the fitted dose curve; in most records, active means well fitted curve in the direction sought with a large enough effect; inconclusive means small, poorly fitted or top-dose-only effect, or another doubt; inactive means no such curve, though single readings can be large; an effect the other way counts as inactive or inconclusive. Unless noted, on the % scale 0 is the no-effect control and ±100 the full control effect.

SMILES	Sfp PPTase inh	Tau ThT inhib	FBPA coupling cs	Tau FP inhib	Tau fluor counter
O=C(O)/C=C\C(=O)Nc1ccccc1C(=O)N1CCN(c2ccc(Cl)cc2)CC1	-23%	-16%	9	-3%	-10%
COc1ccc(/C=C/c2cc(=O)c3cc(Cl)ccc3o2)cc1	50µM*	?	-4	-2%	-12%
CNC(=O)N(O)C1N(/N=C/c2ccc(C)cc2)C(=S)SC1(C)C (stereo not drawn)	-7%	.	0	.	.
CCC(C(=O)Nc1cccc(-c2cn3cccnc3n2)c1)c1ccccc1 (stereo not drawn)	.	3%	.	2%	?
COC(=O)C(CC(=O)c1ccc(Br)cc1)n1nc(C)cc1C (stereo not drawn)	50µM*	.	-1	.	.
FC(F)(F)c1ccccc1-c1cncnc1NCc1cccs1	-3%	.	-1	.	.
COc1ccccc1NC(=O)CSc1sc2c(O)cc(=O)[nH]c2c1C#N	40µM*	.	-1	.	.
CCOc1ccc(/C=C/c2nc(C#N)c(N3CCN(CC)CC3)o2)cc1	.	?	.	?	-28%
O=c1c2cn[nH]c2[nH]c(=S)n1-c1cccc2ccccc12	-22%	-16%	-3	1%	-12%
O=C(c1ccco1)N1CCN(C(=O)c2cc3c(s2)-c2ccccc2OC3)CC1	50µM*	?	-1	?	-14%
Cc1ccc(CNS(=O)(=O)c2cc(C(=O)Nc3cccc(C(F)(F)F)c3)ccc2F)cc1	.	22%	.	14µM*	?
O=C(O)c1ccc(N/N=C/c2ccc(-c3ccccc3)cc2)cc1	-13%	8.9µM*	8	11%	16µM*[quencher]
CCN1C(C)=C(C(=O)OC(C)C)C(c2ccccc2Cl)C(C(=O)O)=C1C(=O)O (stereo not drawn)	26%	.	0	.	.
COc1ccc(-c2nc3cnc(N4CCN(C)CC4)nc3n(C)c2=O)cc1	27%	.	-2	.	.
Cc1nc(NS(=O)(=O)c2ccc(N)cc2)nc(C)c1Br	27%	.	.	.	.
Oc1ccc(N2CCN(CC(O)c3ccccc3)CC2)cc1 (stereo not drawn)	50µM*	.	-19	.	.
NC(=O)c1c(NC(=O)c2noc3c2CCCC3)sc2c1CCCC2	.	28µM*	.	?	-26%
COc1ccccc1NS(=O)(=O)c1cc(NC(=O)Nc2cccc(C)c2)ccc1N1CCCCC1	-15%	?	1	28µM*	?
CC(=O)N/N=C/c1ccc([N+](=O)[O-])o1	2%	.	.	.	.
N[C@@H](COC(c1cccc(F)c1)c1ccccc1OCc1ccccc1)C(=O)O (stereo partly drawn)	-14%	.	-3	.	.
Cc1ccccc1CNC(=O)c1ccc2nc(SCc3ccc(F)cc3)n(C)c2c1	.	2%	.	-3%	-15%
COc1ccc(Cn2c(=S)[nH]c3cc(OC)c(OC)cc3c2=O)cc1	6%	9%	1	9%	6%
O=C(N/N=C/C(Cl)=C/c1ccc([N+](=O)[O-])cc1)C(=O)Nc1ccccc1C(=O)O	35µM*	3.2µM*	9	-7%	?
CCOC(=O)c1ccc2ncc(C(=O)OCC)c(Nc3ccc(N4CCOCC4)cc3)c2c1	50µM*	?	-1	2%	-26%
CCc1ccccc1NC(=O)C(=O)NCC(c1cccnc1)N1CCc2ccccc21 (stereo not drawn)	.	6%	.	-12%	-3%
SMILES	Sfp PPTase inh	Tau ThT inhib	FBPA coupling cs	Tau FP inhib	Tau fluor counter
CN1CC(C(=O)O)Cc2c1ccc1ccccc21 (stereo not drawn)	?	?	-46*	?	?
Cc1ccc(CN(Cc2ccco2)C(=O)COc2cc(C)c(Cl)c(C)c2)cc1	.	-14%	.	2%	-11%
CCOc1ccc(C(=O)NCc2ccc3c(c2)CCN3C(=O)c2ccc(C)cc2)cc1OCC	.	-9%	.	8%	-11%
Cc1cccnc1NC(=S)NC(=O)c1cncc(Br)c1	?	0%	1	-2%	6%
O=C(O)c1cccc2c(/C=N/Nc3ccccn3)c[nH]c12	50µM*	.	1	9%	-24%
CCN(CC)C(=O)c1sc(NC(=O)c2ccoc2C)c(C(=O)OC)c1C	32µM*	?	1	-6%	-5%
Clc1ccc(-c2csc(N/N=C\c3cccnc3)n2)cc1	56µM*	?	2	1%	?
O=c1nc2s/c(=C\c3ccc(-c4ccccc4[N+](=O)[O-])o3)c(=O)n2nc1-c1ccccc1	?	7.1µM*	-50*	?	?
Cc1ccc(-n2c(N)c(C(=O)N3CCN(C)CC3)sc2=S)cc1	-93%	?	-34*	?	-11%
Cc1nc(-c2cccc(F)c2)sc1CCNC(=O)C(=O)Nc1ccc2c(c1)OCO2	.	?	.	0%	-5%
CC(C)(C)c1nc2sc3c(c2c(=O)o1)CCCC3	-7%	-13%	0	-4%	-14%
O=C(O)c1cccc(NS(=O)(=O)/C=C/c2ccccc2)c1	2%	-4%	10	8%	0%
COc1ccc(/C=C2/C(=O)ON=C2C)cc1Cl	79µM*	.	3	.	.
CCOC(=O)c1c(C)n(OCc2ccccc2)c2ccc3c(no[n+]3[O-])c12	79µM*	-6%	0	-1%	-9%
N#C/C(=C\c1ccc(O)cc1)c1nc2ccccc2o1	4%	?	5	-12%	?
Cc1cccc(OCC(=O)N/N=C/c2ccc(N(C)C)cc2)c1	-2%	3.5µM*	2	7%	-29%
O=C(NCc1n[nH]c(=S)n1-c1cccc(Cl)c1)c1cccs1	12%	-9%	5	-8%	-12%
COc1ccccc1S(=O)(=O)Cc1ccc(C(=O)N2CCN(c3ccccn3)CC2)o1	79µM*	2%	0	7%	9%

Screens: PubChem, National Center for Advancing Translational Sciences (NCATS)
